From PubChem BioAssay AID1851 (National Center for Advancing Translational Sciences (NCATS), 2009) come the findings set out here.

In all, about 16,000 compounds went through this assay and about 5,100 (32%) were called active. Another 25% or so got no clear call; they are omitted. This is one part of the list. Values without a mark were called inactive. The call rests on the fitted dose curve; in most records, active means well fitted curve in the direction sought with a large enough effect; inconclusive means small, poorly fitted or top-dose-only effect, or effect the other way; inactive means no such curve, though single readings can be large or run the other way.
On the % scale 0 is the no-effect control and ±100 the full control effect.

The target of the test is Cytochrome P450 3A4 (Homo sapiens) (UniProt P08684). The experiment in a line: Cytochrome panel assay with activity outcomes. The settings on record: recombinant CYP, pro-luciferin dealkylation, luminescence, p450-cyp3a4; series mostly up to 57.1 µM; activity, negative = inhibition: at the top concentration.
Chain of Cytochrome P450 3A4 (Homo sapiens) (P08684 whole entry, looked up): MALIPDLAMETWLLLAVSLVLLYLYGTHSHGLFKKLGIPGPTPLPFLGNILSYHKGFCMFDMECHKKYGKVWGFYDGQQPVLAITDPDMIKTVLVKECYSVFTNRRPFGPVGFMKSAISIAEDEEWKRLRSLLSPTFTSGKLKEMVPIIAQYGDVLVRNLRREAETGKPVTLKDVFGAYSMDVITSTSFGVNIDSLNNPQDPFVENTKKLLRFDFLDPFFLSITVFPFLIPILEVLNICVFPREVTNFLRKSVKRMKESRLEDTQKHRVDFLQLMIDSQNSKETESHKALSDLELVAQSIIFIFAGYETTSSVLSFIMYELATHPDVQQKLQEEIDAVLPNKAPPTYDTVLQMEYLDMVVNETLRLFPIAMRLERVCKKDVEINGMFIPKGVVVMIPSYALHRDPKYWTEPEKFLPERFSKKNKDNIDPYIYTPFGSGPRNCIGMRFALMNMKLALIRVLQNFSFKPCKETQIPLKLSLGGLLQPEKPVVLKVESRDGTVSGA
As for `N=C(N)C(N=Nc1ccccc1)C(=N)N` (stereo unspecified), the activity, negative = inhibition is -1.93% [at 11.4 µM].

In the case of `C=CC[C@@H]1C=C[C@H](O/N=C2\c3cc(OC)ccc3O[C@H](c3cccc(OC)c3)[C@H]2O)[C@H](CO)O1`, the activity, negative = inhibition is -80.3% [at 11.4 µM].

Regarding `O=C(OCc1nnc(-c2ccccc2)o1)c1ccc2c(c1)OCCO2`, the AC50 (as a rule, the concentration giving half of the maximal activity seen) was 20 µM (active).

In the case of `CC(C)(C)C(=O)[C@H]([C@@H](c1ccccc1)N1CCOCC1)N1CCOCC1`, the AC50 was 2.51 µM (active).

For `COc1cccc(NS(=O)(=O)c2ccc3[nH]cc(C(=O)NCCN4CCOCC4)c(=O)c3c2)c1`, the concentration at half-maximal activity (AC50) was 2.82 µM (active).

Regarding `O=C(N/N=C/c1cccc(Oc2ccccc2)c1)c1cccc(Br)c1`, the “activity, negative = inhibition” value was -29.7%.

Take `CCOc1c2ccc(C(=O)NCc3ccc(OC(F)(F)F)cc3)cc2nn1CC`: the activity, negative = inhibition was -2.81% [at 2.29 µM].

Regarding `CCCn1nnnc1-c1cc(Cl)cc(Cl)c1`, the activity, negative = inhibition is 29.9% [at 2.29 µM].

Take `CCOC(=O)c1c(NC(=O)CSc2nnc(C)s2)sc2c1CCCCC2`: the activity, negative = inhibition was -23.9% [at 2.29 µM].

For `COc1cccc(-c2cncnc2NCc2cccs2)c1`, the half-maximal activity concentration (AC50) was 1.58 µM (active).

With `O=C1CSC2(CCN(CCCN3c4ccccc4Sc4ccc(Cl)cc43)CC2)N1`, the activity, negative = inhibition is -14.4% [at 11.4 µM].

`CCCn1c(/C=C/c2ccccc2)nc2ccccc21`: the AC50 is 17.8 µM (active).

On to `CCOc1cc(CNCCc2ccc(S(N)(=O)=O)cc2)ccc1OCc1ccc(Cl)cc1`, for which the concentration at half-maximal activity (AC50) is 0.398 µM (active).

As to `CCOC(=O)C1=C(C)C(c2ccccc2OC)NC(=S)N1` (stereo unspecified), the activity, negative = inhibition is -19.1% [at 2.29 µM].

As to `O=S(=O)(c1ccccc1)N1N=C(c2cccs2)CC1c1ccc(Br)cc1` (stereo unspecified), the concentration at half-maximal activity (AC50) was 2 µM (active).

Consider `CCOc1ccc(NC(=O)c2oc3ccccc3c2NC(=O)CC)cc1`, for which the AC50 was 15.8 µM (active).

In the case of `COc1ccc(NC(=O)CSc2nc(C)c3c(c2C#N)CCCC3)cc1`, the concentration at half-maximal activity (AC50) was 17.8 µM (active).

Take `CCC(C)(C)N=C(NC#N)Nc1cccnc1`: the AC50 was 5.01 µM (active).

In the case of `CCC(C)NC(=O)C1c2cc(OC)c(OC)cc2C(=O)N(C)C1c1cccs1` (stereo unspecified), the AC50 was 5.62 µM (active).

Consider `CC(=O)NCCNc1nc(-c2cccc(NS(C)(=O)=O)c2)nc2ccccc12`, for which the AC50 was 15.8 µM (active).

With `CN(C)C(=O)CN(c1ccc2c(c1)OCO2)S(C)(=O)=O`, the AC50 is 25.1 µM (active).

Take `CC[C@H](C(=O)c1cccs1)C(O)(C(F)(F)F)C(F)(F)F`: the activity, negative = inhibition is -6.43% [at 11.4 µM].

For the compound `COC(=O)c1ccc(C23CC2(C(NP(=O)(c2ccccc2)c2ccccc2)c2ccccc2)C3)cc1` (stereo unspecified), the AC50 was 3.16 µM (active).

For the compound `COC(=O)N1CCC[C@@]2(CCN(C(=O)Nc3ccccc3)C2)C1`, the AC50 entry is “inactive”.

Take `COC(=O)NCC(c1cccnc1)N1CCN(c2ccccc2OC)CC1` (stereo unspecified): the half-maximal activity concentration (AC50) was 12.6 µM (active).

In the case of `COc1ccc(S(=O)(=O)N2CCC(N3CCCCC3)CC2)cc1`, the “activity, negative = inhibition” value is -24.3%.

`CCCCCNCc1cccc(Br)c1`: the “activity, negative = inhibition” value is -4.34%.

Take `CCc1cc2c(Sc3nc4ccccc4s3)ncnc2s1`: the activity, negative = inhibition is 6.04% [at 2.29 µM].

With `Cc1[nH]c2ccccc2c1CCNC(=O)c1ccc2c(c1[N+](=O)[O-])C(=O)c1ccccc1C2=O`, the AC50 is 8.91 µM (active).

For the compound `O=C(CN1CCN(S(=O)(=O)c2ccccc2)CC1)NC(=O)NCc1ccccc1`, the “activity, negative = inhibition” value is -19.4%.

As for `COC(=O)Nc1nc2ccc(Sc3ccccc3)cc2[nH]1`, the activity, negative = inhibition was -22.1% [at 25.6 µM].

Regarding `O=c1oc2cc(Oc3ccc(C(F)(F)F)cc3[N+](=O)[O-])ccc2c2c1CCCC2`, the “activity, negative = inhibition” value is -23.2%.

As to `Cc1noc(C)c1-c1ccc2ncnc(N3CCN(C)CC3)c2c1`, the concentration at half-maximal activity (AC50) was 25.1 µM (active).

Regarding `C=CCN(CC=C)C(=O)C(=O)c1cc(C)n(-c2ccc([N+](=O)[O-])cc2)c1C`, the AC50 was 2.82 µM (active).

On to `O=C(CCC(=O)Nc1ccccc1)NNC(=O)c1cccs1`, for which the activity, negative = inhibition is 9.11% [at 2.29 µM].

`COc1ccc(/C=N/NC(N)=S)cc1OC(=O)c1cccc2ccccc12`: the AC50 is 2.24 µM (active).

Regarding `O=C1C[C@@H](O)[C@@H](O)[C@@H]2[C@H]3C(=O)N(c4ccc(F)cc4F)C(=O)[C@@H]3CC[C@H]12`, the activity, negative = inhibition was -11% [at 11.4 µM].

For `O=C(O)c1cc(N=Cc2ccccc2O)cc(C(=O)O)c1`, the activity, negative = inhibition is -17.4% [at 11.4 µM].

As for `CC(C)OC(=O)/C(=C\c1ccc2c(c1)c1ccccc1n2C)NC(=O)c1ccccc1`, the AC50 is 1.12 µM (active).

With `Cc1cccc(CNc2ncncc2-c2cccc(C#N)c2)c1`, the AC50 is 0.2 µM (active).

For `Cc1c(Br)c([N+](=O)[O-])nn1C(C)C(=O)Nc1nccs1` (stereo unspecified), the concentration at half-maximal activity (AC50) is 20 µM (active).

For the compound `CN(Cc1cccc2ccccc12)Cc1cccc2ccccc12`, the activity, negative = inhibition was -53.9% [at 11.4 µM].

As to `CCCN(CCC)S(=O)(=O)c1ccc(C(=O)O)cc1`, the “activity, negative = inhibition” value was -12.2% [at 25.6 µM].

With `O=C(O)c1cc(N=Nc2ccc([N+](=O)[O-])cc2)ccc1O`, the activity, negative = inhibition was -6.97% [at 11.4 µM].

As for `Cc1ccc(S(=O)(=O)N[C@H](C(=O)O)C(C)C)cc1`, the activity, negative = inhibition is -11.9% [at 11.4 µM].

`CS(=O)(=O)Nc1cccc(-c2cncnc2Nc2ccccc2)c1`: the half-maximal activity concentration (AC50) is 0.501 µM (active).

`O=C(O)[C@@H]1CS[C@@]2(CCCN(Cc3ccccc3)C2)N1`: the activity, negative = inhibition was 0.282% [at 11.4 µM].

Take `CC(C)=CCc1c2c(c3occ(-c4ccc(O)c(O)c4)c(=O)c3c1O)C=CC(C)(C)O2`: the “activity, negative = inhibition” value was 0.0575% [at 11.4 µM].

`O=C(O)c1ccc(C(=O)c2ccccc2)c(C(=O)O)c1`: the activity, negative = inhibition is -42.2% [at 11.4 µM].

On to `Cc1ccc(S(=O)(=O)/N=C(/Nc2c(C)n(C)n(-c3ccccc3)c2=O)c2ccc(Cl)cc2)cc1`, for which the concentration at half-maximal activity (AC50) is 3.16 µM (active).

With `CN(C)C(=O)c1ccc(-c2nc(Nc3ccncc3)c3ccccc3n2)cc1`, the AC50 was 15.8 µM (active).

In the case of `BrC(c1cccc2ccccc12)c1cccc2ccccc12`, the activity, negative = inhibition is -10.7% [at 11.4 µM].

Regarding `Cc1oc(C(C)(C)C)cc1C(=O)Nc1cccc(/C=C/C(=O)O)c1`, the “activity, negative = inhibition” value is 22.4%.

As to `O[C@@H](c1cc([C@@]23C[C@H]4CC[C@@H]2C[C@H](C4)C3)nc2c(Cl)cc(Cl)cc12)[C@@H]1CCCCN1`, the activity, negative = inhibition was -22.3% [at 11.4 µM].

Turning to `COCCN(C(=O)c1ccco1)c1nnc(-c2ccc(OC)cc2)s1`, the activity, negative = inhibition is -28.3% [at 2.29 µM].

As to `CC(C)NC[C@@H](O)c1ccc(O)c2ncccc12`, the activity, negative = inhibition is -1.42% [at 11.4 µM].

For the compound `COc1ccc(C(=O)N2CCC3(CCCN(Cc4ccncc4)C3)CC2)cc1`, the AC50 is 7.94 µM (active).

For `O=C(c1cnccn1)N1CCC2(CCCN(c3cccc(-c4ccccc4)c3)C2)CC1`, the half-maximal activity concentration (AC50) was 2 µM (active).

Take `CN(C)c1ccc(-c2nc(NCCc3cnc[nH]3)c3ccccc3n2)cc1`: the AC50 was 2.51 µM (active).

`O=c1c2ccccc2nnn1CSc1ccc2c(c1)OCCO2`: the “activity, negative = inhibition” value was -16.6%.

Consider `COC(=O)[C@@]1(Cc2ccc(OC)cc2)[C@H]2c3cc(C(=O)N(C)C)[nH]c3C[C@H]2CN1C(=O)c1ccccc1`, for which the AC50 was 1.58 µM (active).

Turning to `O=c1/c(=C\c2ccc(O)cc2)sc2n1C(c1ccccc1)C(c1ccccc1)=NN=2` (stereo unspecified), the activity, negative = inhibition was 20.5% [at 0.457 µM].

As to `COc1ccc(-c2ccc(=N)n(CCCC(=O)O)n2)cc1`, the “activity, negative = inhibition” value was 1.19%.

For `N[C@]1(C(=O)O)CCc2cc(P(=O)(O)O)ccc21`, the AC50 entry was “inactive”.

Turning to `CS(=O)(=O)Nc1cccc(-c2nc(N3CCNCC3)c3ccccc3n2)c1`, the AC50 entry was “inactive”.

`Clc1cccc(Nc2ncnc3ccc(Br)cc23)c1`: the half-maximal activity concentration (AC50) was 14.1 µM (active).

In the case of `COc1cc(Cl)c(C)cc1NC(=O)CNC(=O)Cn1cnc2ccccc2c1=O`, the “activity, negative = inhibition” value was 11.4%.

Regarding `Cc1ccc(C(=O)Nc2cccc(-c3cnc4ccccc4n3)c2)cc1`, the AC50 is 2.24 µM (active).

Consider `O=C(O)c1ccccc1N/N=C\c1ccnc2ccccc12`, for which the activity, negative = inhibition is -0.0882% [at 2.29 µM].

For `CCN(CC)c1ccc2cc(C(C)=O)c(=O)oc2c1`, the “activity, negative = inhibition” value was -19.1%.

Turning to `COc1ccc(CNc2ncncc2-c2cccc(C#N)c2)c(OC)c1`, the concentration at half-maximal activity (AC50) was 0.316 µM (active).

`S=C(NCCSCc1ccc(Cl)cc1Cl)Nc1ccccc1`: the AC50 is 7.94 µM (active).

Take `COc1ccc(Oc2ncc3ncc(=O)n(Cc4cccs4)c3n2)cc1`: the half-maximal activity concentration (AC50) is 3.16 µM (active).

Take `O=C(O)C/C(=C\c1ccccc1)C(=O)O`: the activity, negative = inhibition is -16.3% [at 11.4 µM].

For `Cc1ccccc1OCC(=O)OC1CCN(C)CC1`, the “activity, negative = inhibition” value is 17.6%.

`COCC1C2CC[C@H]3C(OCc4ccc(OC)cc4)OC[C@]4(C)[C@H]3C2=C(CN4C(=O)OC(C)(C)C)[C@H](C)C1COC` (stereo partly specified): the AC50 is 1.58 µM (active).

For `Cc1noc(C)c1-c1ccc2ncnc(NC3CCNCC3)c2c1`, the “activity, negative = inhibition” value was -15.9%.

As to `O=S1(=O)N[C@H]2CC[C@@H]3NS(=O)(=O)N[C@H]4CC[C@H](N1)N4S(=O)(=O)N23`, the activity, negative = inhibition was 5.02% [at 11.4 µM].

With `COCC(=O)N1CCC2(CC1)CCN(C(=O)Nc1cccc(F)c1)CC2`, the “activity, negative = inhibition” value was -0.0079%.

Consider `Nc1nc(-c2cccnc2)cc(-c2cc(-c3cccnc3)nc(N)n2)n1`, for which the activity, negative = inhibition was -3.62% [at 11.4 µM].

`Clc1ccc(/C=N/c2c(-c3ccc(Cl)cc3)nc3n2CCS3)cc1`: the activity, negative = inhibition is -12.1% [at 2.29 µM].

Consider `Oc1c(C(O)(c2ccccc2)c2ccc3ccccc3c2O)ccc2ccccc12`, for which the activity, negative = inhibition was -13.3% [at 11.4 µM].

As for `Cc1ccc2nc(-c3ccc(NC(=O)Cc4cccs4)cc3)[nH]c2c1`, the activity, negative = inhibition was -7.46% [at 2.29 µM].

Consider `COc1cccc(-c2cncnc2NCc2ccccc2OC)c1`, for which the concentration at half-maximal activity (AC50) was 0.501 µM (active).

Consider `CC1CN(C(=O)COc2ncnc3ccccc23)CC(C)O1` (stereo unspecified), for which the “activity, negative = inhibition” value is -15.3%.

Take `CS(=O)(=O)Nc1c(O)ccc2c1CCC[C@H]2C1=NCCN1`: the “activity, negative = inhibition” value is -4.57%.

On to `Cn1c(=O)c2[nH]c([C@@H]3CC(=O)C[C@H](c4nc5c([nH]4)c(=O)n(C)c(=O)n5C)N3)nc2n(C)c1=O`, for which the activity, negative = inhibition was 2.95% [at 11.4 µM].

As to `COCCn1c(=O)c(-c2cc(F)cc(F)c2)nc2cnc(Nc3cccc(OC)c3)nc21`, the AC50 was 7.94 µM (active).

Regarding `CCOC(=O)COc1c(OC)cc(Cl)cc1C1Nc2ccccc2C(=O)N1c1cccc(C)c1` (stereo unspecified), the half-maximal activity concentration (AC50) is 3.98 µM (active).

In the case of `CCOC(=O)[C@H](CCc1ccccc1)N[C@@H](C)C(=O)N1CCC[C@H]1C(=O)O`, the “activity, negative = inhibition” value was 16.2% [at 25.6 µM].

Consider `CCc1ccccc1N1C(=O)c2cccc3c(N4CCOCC4)c([N+](=O)[O-])cc(c23)C1=O`, for which the “activity, negative = inhibition” value was -15.7%.
